Inconclusive results are not listed. Calls of active or inactive are those of the source. The call rests on the fitted dose curve; in most records, active means well fitted curve in the direction sought with a large enough effect; inconclusive means small, poorly fitted or top-dose-only effect, or another doubt; inactive means no such curve, though single readings can be large; an effect the other way counts as inactive or inconclusive. Square brackets hold non-standard residues; d marks the D form. Peptide text beside a SMILES is read from it. ξ: configuration not given here. ξL = CC(C)CC(N)C(=O)O
Assay: Redox Reaction Profiling qHTS: Assay Interference Panel against the NCATS CANVASS Library (AID 1347401);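 on activation (redox signal): 100% = activation by 2 µM chloranil control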
Settings: resazurin-DTT redox cycling, fluorescence, 15 min; series mostly up to 57.1 µM; activation (redox signal): at the top concentration
Method in brief: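 Resazurin (5 uM) conversion to resorufin measured with 200 uM DTT in 50 mM HEPES pH 7.3, 50 mM NaCl. Compounds tested in 11-point qHTS series. Fluorescence (ex 525/em 598 nm) read before and after 15 min dark incubation.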
Potency means the concentration at half of the fitted maximal effect.

| Structure (SMILES) | activation (redox signal) | Potency |
| --- | --- | --- |
| O[C@H]1C=C2[C@H]3CN(Cc4cc5c(cc43)OCO5)[C@H]2C[C@@H]1O | -22.4% (inactive) |  |
| CC[C@@H](c1cc(OC)c(OC)cc1OC)[C@H](C)[C@@H](/C(C)=C/c1cc(OC)c(OC)cc1OC)c1cc(OC)c(OC)cc1OC |  | inactive |
| C/C=C/c1cc2c(c(=O)o1)C(=O)[C@@H](O)[C@H](C)O2 | -0.737% (inactive) |  |
| CC[C@@H](C)[C@H]1NC(=O)C(CC(C)C)NC(=O)[C@@H](CC(C)C)NC(=O)[C@H](Cc2c[nH]c3ccccc23)NC(=O)CNC(=O)[C@@H](CC(N)=O)NC1=O (stereo partly drawn) (cyclo(GW[dL][ξL][dI][dN])) | -15.7% (inactive) |  |
| CN1CCc2cc3c(c4c2C1(C)C(=O)c1cc(O)ccc1-4)OCO3 (configuration not stated) | 0.933% (inactive) |  |
| COc1cc2c(cc1OC)[C@@H](c1ccc3c(c1)OCO3)C(C)[C@@H](C)C2=O (some centres not stated) | -19.8% (inactive) |  |
| CC(C)[C@@H]1CC(=O)c2coc3c2[C@H]1C[C@@H](C)C3=O | 6.79% (inactive) |  |
| COc1cc2oc3ccccc3c(=O)c2cc1OC | -21.7% [at 113 µM] (inactive) |  |
| COC(=O)[C@@]1(C)CCC[C@]2(C)c3cc(OC)ccc3CC[C@@H]12 | -3.73% (inactive) |  |
| COc1cc2ccc(=O)oc2c(O)c1O[C@@H]1O[C@H](CO)[C@@H](O)[C@H](O)[C@H]1O | 3.53% [at 34.1 µM] (inactive) |  |
| CC[C@H]1[C@@H](C)[C@@H](c2cc(OC)c(OC)cc2OC)[C@H](C)[C@@H](c2cc(OC)c(OC)cc2OC)[C@@]12C=C(OC)C(=O)C=C2OC | -18.6% (inactive) |  |
| O=C1CCC(=O)N(O)CCCCCNC(=O)CCC(=O)N(O)CCCCCNC(=O)CCC(=O)N(O)CCCCCN1 | -25.6% (inactive) |  |
| C=C1C[C@H]2O[C@@H]3[C@@H]4[C@H](CC[C@@](C)(O)[C@@H]42)[C@H](C)COC3(C)[C@@H](OC(=O)CCCCCCC)C[C@H]1O (some centres not stated) | -9.86% (inactive) |  |
| C[C@H](CCC(O)C(C)(O)CO)[C@@]1(O)CC[C@@]2(C)C3=C(CC[C@@]21C)[C@@]1(C)CCC(OC(=O)CCC(=O)O)C(C)(C)[C@@H]1CC3 (some centres not stated) | -12.7% (inactive) |  |
| COc1cc(C2C3=C(Cc4cc5c(cc42)OCO5)C(=O)OC3)cc(OC)c1OC (configuration not stated) | -19.9% (inactive) |  |
| CO[C@@H]1[C@H](O)[C@@H](C)O[C@@H](OC[C@@H]2C(C)OC(=O)/C=C/[C@H](C)C(O[C@@H]3O[C@H](C)CC4(OC(=O)O[C@@H]4C)C3O)[C@@H](C)CC(C)C(=O)/C=C/[C@H]3OC23)[C@@H]1OC (some centres not stated) | -11.7% (inactive) |  |
| C=C[C@@](C)(O)CC[C@@H]1[C@@]2(C)CCCC(C)(C)[C@@H]2CC[C@@]1(C)O | -12.9% (inactive) |  |
| COc1ccc([C@@H]2c3cc4c(cc3C(=O)[C@H](C)C2C)OCO4)cc1OC (some centres not stated) | -8.87% (inactive) |  |
| C/C(=C\[C@H](C)C(=O)C[C@H](O)CC1CC(=O)NC(=O)C1)[C@@H]1OC(=O)CCCC/C=C/[C@@H](O)C[C@@H]1C | 10.8% (inactive) |  |
| CC1=C[C@H]2[C@H]3C(=O)C(c4ccc(O)cc4)=C[C@@]3(c3ccc(O)cc3)[C@@H]1C(=O)[C@]2(C)O | -8.89% (inactive) |  |
| C=C1C(=O)O[C@H]2[C@H]1CCC(C)=C1CC[C@@](C)(O)[C@@H]12 | -26.2% (inactive) |  |
| C/C(=C\[C@H](C)C(=O)/C=C/CC1CC(=O)NC(=O)C1)[C@@H]1OC(=O)CCCC/C=C/[C@H](O)[C@@H](O)[C@@H]1C |  | 24.1 µM (active) |
| COc1ccc([C@@H]2c3cc4c(cc3C[C@H](C)C2C)OCO4)cc1OC (some centres not stated) | -17.1% (inactive) |  |
| CC[C@@H]1[C@H](C)[C@H](c2cc(OC)c(OC)cc2OC)[C@@H](C)[C@H](c2cc(OC)c(OC)cc2OC)[C@]12C=C(OC)C(=O)C=C2OC | -20.8% (inactive) |  |
| C[C@H]1CCC2(OC1)O[C@H]1C[C@H]3[C@@H]4CC(=O)[C@]5(O)C[C@H](O)CC[C@@]5(C)[C@H]4CC[C@@]3(C)[C@H]1[C@H]2C (some centres not stated) | -23% (inactive) |  |
| C/C1=C/[C@@H](C)[C@H](O)C/C=C/CC/C=C/C(=O)O[C@@H]1[C@H](C)C(=O)CCCC1CC(=O)NC(=O)C1 | -5.82% (inactive) |  |
| C=C1C[C@H]2O[C@@H]3[C@@H]4[C@H](CC[C@@](C)(O)[C@@H]42)[C@H](C)COC3(C)[C@@H](OC(=O)CCCCCCC)CC1=O (some centres not stated) | -5.8% (inactive) |  |

Assay: qHTS to identify inhibitors of the type 1 interferon - major histocompatibility complex class I in skeletal muscle: primary screen against the NCATS Mechanism Interrogation Plate v5.0 (MIPE) Libary (AID 1347411); further: nearly all actives have a fitted effect of over 65% in size;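 on activity change, negative = inhibition: plate controls were vehicle for no effect and reference inhibitor for full effect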
Settings: iHSKM cells + IFN-b, HiBiT-tagged MHC-I luminescence, 24 h; series mostly up to 45.8 µM; activity change, negative = inhibition: at the top concentration
Method in brief: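 Immortalized human myoblasts (C25cl48) with HiBit knocked into endogenous HLA-B*08:01 were stimulated with 4 ng/ml IFN-beta and given compounds in 11-point 1:3 titration from 46 uM. After 24 h at 37 C, lytic HiBiT luminescence was read.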

| Structure (SMILES) | Potency | activity change, negative = inhibition |
| --- | --- | --- |
| C=C1C(=O)O[C@H]2C[C@H](C)C(/C=C/C(C)=O)=CC[C@H]12 | 6.58 µM (active) |  |
| OC1CCC(Oc2cccc3cnc(Nc4ccc5nc[nH]c5c4)nc23)CC1 (configuration not stated) | 0.523 µM (active) |  |
| CC1=C2[N-][C@H]([C@H](CC(N)=O)[C@@]2(C)CCC(=O)NC[C@@H](C)OP(=O)([O-])O[C@H]2[C@@H](O)[C@@H](n3cnc4cc(C)c(C)cc43)O[C@@H]2CO)[C@]2(C)N=C(C(C)=C3N=C(C=C4N=C1[C@@H](CCC(N)=O)C4(C)C)[C@@H](CCC(N)=O)[C@]3(C)CC(N)=O)[C@@H](CCC(N)=O)[C@]2(C)CC(N)=O.O.[Co+2] | 8.29 µM (active) |  |
| CC(C)c1c(-c2ccccc2)nc2c(C#N)c[nH]n2c1=O | 5.23 µM (active) |  |
| C=C1C(=O)O[C@@H]2[C@H]3C(C)=CC[C@@]34O[C@@]4(C)CC[C@@H]12 | 16.5 µM (active) |  |
| CN(C)C/C=C/C(=O)Nc1ccc(C(=O)N2CCC[C@@H](Nc3ncc(Cl)c(-c4c[nH]c5ccccc45)n3)C2)cc1 | 1.47 µM (active) |  |
| Fc1cccc(-n2cnc3c(NCc4nc5c(F)c(F)ccc5[nH]4)nc(N4CCOCC4)nc32)c1 | 0.523 µM (active) |  |
| CN[C@@H](C)C(=O)N[C@@H]1C(=O)N(Cc2c(C)ccc3ccccc23)c2ccc(C#N)cc2N(C(C)=O)[C@H]1C |  | -2.97% (inactive) |
| O=C(/C=C\n1cnc(-c2cc(C(F)(F)F)cc(C(F)(F)F)c2)n1)NNc1cnccn1 | 7.39 µM (active) |  |
| CS[C@H]1SC[C@@H]2C(=O)N(C)[C@H](C(C)C)C(=O)OC[C@H](NC(=O)c3cnc4ccccc4n3)C(=O)N[C@H](C)C(=O)N(C)[C@H]1C(=O)N(C)[C@H](C(C)C)C(=O)OC[C@H](NC(=O)c1cnc3ccccc3n1)C(=O)N[C@H](C)C(=O)N2C | 0.0104 µM (active) |  |

Source: PubChem BioAssay (NCATS)
